Reference: PubChem BioAssay (Tox21)
Activity calls are given as the source filed them. Unless noted, the call rests on the fitted dose curve; in most records, active means well fitted curve in the direction sought with a large enough effect in the repeat runs; inconclusive means weak or mixed curves; inactive means no such curve, though single readings can be large; an effect the other way counts as inactive or inconclusive. Positions of bridges follow the written chain, without caps; N, C: chain ends. Non-standard residues stand in square brackets, D forms with d. Residues, ends and D or L forms follow the SMILES beside them. *: point of attachment. X2 = CC[C@H](C)CCCCC(=O)*; Dab = NCC[C@H](N)C(=O)O

Experiments:
[1] = qHTS assay to identify small molecule antagonists of the glucocorticoid receptor (GR) signaling pathway - cell viability counter screen (AID 720693); further: nearly all actives have a fitted effect of over 55% in size
[2] = qHTS assay for identifying genotoxic compounds that show differential cytotoxicity against isogenic chicken DT40 cell lines with known DNA damage response pathways - Rev3 mutant cell line (AID 743014); further: nearly all actives have a fitted effect of over 55% in size; further: potency means the concentration at half of the fitted maximal effect
[3] = qHTS assay for identifying genotoxic compounds that show differential cytotoxicity against isogenic chicken DT40 cell lines with known DNA damage response pathways - Rad54/Ku70 mutant cell line (AID 743015); further: nearly all actives have a fitted effect of over 60% in size; further: potency means the concentration at half of the fitted maximal effect
[4] = qHTS assay to identify small molecule antagonists of the androgen receptor (AR) signaling pathway - cell viability counter screen (AID 743033; further: nearly all actives have a fitted effect of over 45% in size)
[5] = qHTS assay to identify small molecule antagonists of the androgen receptor (AR) signaling pathway using the MDA cell line - cell viability counter screen (AID 743041; further: nearly all actives have a fitted effect of over 45% in size)
Outline: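 Cells were plated at 3,000 per well and left 5 h. Compounds in DMSO were then pinned in, followed by R1881. After 16 h at 37C, CellTiter-Fluor fluorescence gave viability.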

[6] = qHTS assay to identify small molecule antagonists of the thyroid receptor (TR) signaling pathway - cell viability counter screen (AID 743064); further: nearly all actives have a fitted effect of over 50% in size; further: potency means the concentration at half of the fitted maximal effect
Outline: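 In-well cytotoxicity read by CellTiter-Fluor (30 min, 37 C) following 23.5 h exposure of GH3 cells bearing a TRE-luciferase sensor. Compounds were added alongside 1 nM (final) T3 to drive TR transactivation.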

[7] = qHTS assay to identify small molecule antagonists of the thyroid receptor (TR) signaling pathway (AID 743065); further: nearly all actives have a fitted effect of over 55% in size; further: potency means the concentration at half of the fitted maximal effect
Outline: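 Antagonism measured as loss of luciferase signal in GH3 cells stably carrying a TRE-luciferase reporter, co-treated with compound and T3 (1 nM final) for 23.5 h at 37 C. Viability was read in the same well by CellTiter-Fluor.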

[8] = tested on: thyroid hormone receptor (rat, GH3 cells); assay: qHTS assay to identify small molecule agonists of the thyroid receptor (TR) signaling pathway (AID 743066; calls by dose curve)
[9] = biological target: Estrogen receptor (Homo sapiens) (UniProt P03372); assay: qHTS assay to identify small molecule antagonists of the estrogen receptor alpha (ER-alpha) signaling pathway (AID 743069; active means well fitted curve in the direction sought with a large enough effect in the signal ratio in the repeat runs, not every such curve was filed as active; inconclusive means weak or mixed curves, or effect the other way; inactive means no such curve, though single readings can be large or run the other way; the % refers to the signal ratio)
Estrogen receptor (Homo sapiens), sequence (P03372 whole entry, looked up): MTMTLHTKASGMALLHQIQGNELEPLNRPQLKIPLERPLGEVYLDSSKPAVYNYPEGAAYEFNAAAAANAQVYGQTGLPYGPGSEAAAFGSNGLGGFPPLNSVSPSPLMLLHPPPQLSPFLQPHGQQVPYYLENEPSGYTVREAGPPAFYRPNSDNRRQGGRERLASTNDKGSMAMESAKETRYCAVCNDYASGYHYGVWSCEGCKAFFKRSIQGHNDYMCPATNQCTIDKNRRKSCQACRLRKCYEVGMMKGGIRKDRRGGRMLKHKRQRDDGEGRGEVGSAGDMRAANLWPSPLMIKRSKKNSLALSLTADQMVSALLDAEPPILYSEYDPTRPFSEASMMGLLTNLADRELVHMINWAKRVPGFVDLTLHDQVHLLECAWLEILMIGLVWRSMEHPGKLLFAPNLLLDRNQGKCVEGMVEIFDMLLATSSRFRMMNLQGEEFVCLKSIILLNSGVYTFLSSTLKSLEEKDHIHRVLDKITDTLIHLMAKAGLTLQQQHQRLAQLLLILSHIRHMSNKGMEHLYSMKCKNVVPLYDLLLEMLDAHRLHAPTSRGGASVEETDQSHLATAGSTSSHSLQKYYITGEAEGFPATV
Outline: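 ER-alpha-UAS-bla GripTite HEK293 line; 2% charcoal-stripped FBS overnight; plated, 4 hr 37C/5% CO2; cpd in DMSO + 17beta-estradiol, 18 hr 37C; LiveBLAzer B/G FRET substrate 2 hr RT; fluorescence intensity.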

[10] = qHTS assay to identify small molecule antagonists of the estrogen receptor alpha (ER-alpha) signaling pathway - cell viability counter screen (AID 743074; calls by dose curve;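 further: HEK293 cells carrying ER-alpha-UAS-bla reporter stimulated with 17beta-estradiol; nearly all actives have a fitted effect of over 45% in size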)
[11] = biological target: Estrogen receptor (Homo sapiens) (UniProt P03372); assay: qHTS assay to identify small molecule agonists of the estrogen receptor alpha (ER-alpha) signaling pathway (AID 743075; calls by dose curve;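 further: HEK293 GripTite cells with ER-alpha and UAS-driven beta-lactamase reporter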; further: potency means the concentration at half of the fitted maximal effect)
[12] = biological target: Estrogen receptor (Homo sapiens) (UniProt P03372); assay: qHTS assay to identify small molecule agonists of the estrogen receptor alpha (ER-alpha) signaling pathway using the BG1 cell line (AID 743079); settings: BG1Luc4E2 cells, ERE-luciferase agonist, 22 h; activation: at 70.3 µM (top of the series); further: nearly all actives have a fitted effect of over 20% in size; further: potency means the concentration at half of the fitted maximal effect
[13] = qHTS assay to identify small molecule antagonists of the estrogen receptor alpha (ER-alpha) signaling pathway using the BG1 cell line (AID 743080; calls by dose curve;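 further: BG1 cells stimulated with 17beta-estradiol alongside compound; nearly all actives have a fitted effect of over 25% in size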; further: potency means the concentration at half of the fitted maximal effect)
Outline: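 Readout is ONE-Glo luminescence, taken 30 min at room temperature after reagent addition, preceded by a CellTiter-Fluor viability read; BG1-Luc-4E2 cells had received compound and 17beta-estradiol for 21.5 h at 37 C.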

[14] = biological target: Aromatase (Homo sapiens) (UniProt P11511); assay: qHTS assay to identify aromatase inhibitors (AID 743083); further: nearly all actives have a fitted effect of over 55% in size
Aromatase (Homo sapiens), sequence (P11511 whole entry, looked up): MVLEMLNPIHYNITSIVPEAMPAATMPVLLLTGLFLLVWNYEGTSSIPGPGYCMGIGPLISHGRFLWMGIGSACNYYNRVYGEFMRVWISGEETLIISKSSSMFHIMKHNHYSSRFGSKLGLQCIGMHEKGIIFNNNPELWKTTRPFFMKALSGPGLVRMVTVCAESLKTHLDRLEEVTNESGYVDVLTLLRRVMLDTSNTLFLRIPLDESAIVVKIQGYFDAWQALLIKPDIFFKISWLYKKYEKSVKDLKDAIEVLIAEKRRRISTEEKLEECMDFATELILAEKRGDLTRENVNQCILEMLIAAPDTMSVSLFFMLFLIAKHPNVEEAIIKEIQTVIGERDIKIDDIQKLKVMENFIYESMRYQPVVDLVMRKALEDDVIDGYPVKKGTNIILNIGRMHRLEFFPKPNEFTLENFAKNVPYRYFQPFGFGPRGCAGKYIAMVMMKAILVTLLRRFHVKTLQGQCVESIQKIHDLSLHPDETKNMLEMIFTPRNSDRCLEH

[15] = qHTS assay to identify small molecule antagonists of the estrogen receptor alpha (ER-alpha) signaling pathway using the BG1 cell line - cell viability counter screen (AID 743081);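 further: compound given together with 17beta-estradiol as the ER stimulus; nearly all actives have a fitted effect of over 45% in size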
[16] = qHTS assay for identifying genotoxic compounds that show differential cytotoxicity against isogenic chicken DT40 cell lines with known DNA damage response pathways - wild type cell line (AID 743012); further: nearly all actives have a fitted effect of over 60% in size; further: potency means the concentration at half of the fitted maximal effect
Outline: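 Wild type DT40, 300 cells/well, ~0.5 h settle at 37 C/5% CO2; compounds in DMSO added by pintool; 40 h at 37 C/5% CO2; CellTiter-Glo, 30 min RT; luminescence.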

[17] = biological target: Androgen receptor (Homo sapiens) (UniProt P10275); assay: qHTS assay to identify small molecule antagonists of the androgen receptor (AR) signaling pathway (AID 743035; active means well fitted inhibition curve with a large enough effect in the signal ratio in the repeat runs, not every such curve was filed as active; inconclusive means weak or mixed curves, or effect the other way; inactive means no such curve, though single readings can be large or run the other way; the % refers to the signal ratio; further: potency means the concentration at half of the fitted maximal effect)
Androgen receptor (Homo sapiens), sequence (P10275 whole entry, looked up): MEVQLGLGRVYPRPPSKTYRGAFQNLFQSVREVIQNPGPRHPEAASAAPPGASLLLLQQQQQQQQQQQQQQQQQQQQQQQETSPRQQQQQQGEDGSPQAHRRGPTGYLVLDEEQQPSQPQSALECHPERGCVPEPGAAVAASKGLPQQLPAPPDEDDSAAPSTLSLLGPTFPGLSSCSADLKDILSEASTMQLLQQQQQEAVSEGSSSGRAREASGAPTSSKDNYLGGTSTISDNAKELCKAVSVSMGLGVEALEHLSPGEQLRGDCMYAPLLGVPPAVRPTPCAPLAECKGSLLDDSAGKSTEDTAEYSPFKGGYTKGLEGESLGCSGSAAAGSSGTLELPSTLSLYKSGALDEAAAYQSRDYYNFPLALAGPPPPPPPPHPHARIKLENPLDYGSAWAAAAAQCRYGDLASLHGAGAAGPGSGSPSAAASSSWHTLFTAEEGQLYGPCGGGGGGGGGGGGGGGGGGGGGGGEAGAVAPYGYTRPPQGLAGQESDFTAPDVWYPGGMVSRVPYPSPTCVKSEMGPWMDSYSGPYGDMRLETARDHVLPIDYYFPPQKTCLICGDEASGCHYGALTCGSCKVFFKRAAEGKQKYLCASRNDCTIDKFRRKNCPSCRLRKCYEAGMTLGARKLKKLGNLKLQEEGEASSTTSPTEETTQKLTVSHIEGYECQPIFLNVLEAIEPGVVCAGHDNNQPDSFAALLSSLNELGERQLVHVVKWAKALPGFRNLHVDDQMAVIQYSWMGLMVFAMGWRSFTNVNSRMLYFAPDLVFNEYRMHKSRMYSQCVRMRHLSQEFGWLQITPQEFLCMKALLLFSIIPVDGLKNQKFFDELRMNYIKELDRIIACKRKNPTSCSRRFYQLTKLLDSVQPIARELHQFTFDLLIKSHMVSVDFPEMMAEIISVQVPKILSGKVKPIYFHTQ
Outline: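 Fluorescence from a beta-lactamase FRET substrate (LiveBLAzer B/G, 2 h, room temperature) measured inhibition of R1881-stimulated signaling in GeneBLAzer AR-UAS-bla HEK293 cells exposed to compound for 16 h at 37C.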

[18] = biological target: Androgen receptor (Homo sapiens) (UniProt P10275); assay: qHTS assay to identify small molecule agonists of the androgen receptor (AR) signaling pathway (AID 743036; active means well fitted activation curve with a large enough effect in the signal ratio in the repeat runs, with a control signal flat, not every such curve was filed as active; inconclusive means weak or mixed curves, or effect the other way; inactive means no such curve, though single readings can be large or run the other way; the % refers to the signal ratio)
Outline: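 Activation was read as beta-lactamase FRET signal from LiveBLAzer B/G substrate, added for 2 h at room temperature. Before that, GeneBLAzer AR-UAS-bla GripTite (HEK293) cells had 16 h compound exposure at 37C.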

[19] = biological target: Androgen receptor (Homo sapiens) (UniProt P10275); assay: qHTS assay to identify small molecule agonists of the androgen receptor (AR) signaling pathway using the MDA cell line (AID 743040; further: nearly all actives have a fitted effect of over 20% in size; further: potency means the concentration at half of the fitted maximal effect)
Outline: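 Cells plated, 5 h at 37C/0% CO2; compound or DMSO pinned; 16 h at 37C; ONE-Glo added; luminescence measured after 30 min at room temperature. Reporter line: MDA-kb2 with MMTV-luciferase responsive to AR and GR.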

[20] = biological target: Androgen receptor (Homo sapiens) (UniProt P10275); assay: qHTS assay to identify small molecule antagonists of the androgen receptor (AR) signaling pathway using the MDA cell line (AID 743042; further: nearly all actives have a fitted effect of over 55% in size)
Outline: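 Antagonist mode: compounds plus R1881 agonist added to MDA-kb2 AR-luc cells, incubated 16 h at 37C. Luciferase reporter luminescence quantified, with multiplexed CellTiter-Fluor readout for cell viability.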

Measured: Potency

CCN(CC)CCOC(=O)c1ccc(N)cc1Cl
not listed: [15] | [16] | [17] | [18] | [19] | [20]
inactive: all other assays above

CC(C)CN(C[C@@H](O)[C@H](Cc1ccccc1)NC(=O)O[C@H]1CO[C@H]2OCC[C@H]21)S(=O)(=O)c1ccc(N)cc1
active: [3] 29.8 µM
not listed: [16] | [17] | [18] | [19] | [20]
inactive: all other assays above

CC[C@H](C)CCCCC(=O)N[C@@H](CCN)C(=O)N[C@H](C(=O)N[C@@H](CCN)C(=O)N[C@H]1CCNC(=O)[C@@H]([C@H](C)O)NC(=O)[C@H](CCN)NC(=O)[C@H](CCN)NC(=O)[C@H](CC(C)C)NC(=O)[C@@H](CC(C)C)NC(=O)[C@H](CCN)NC1=O)[C@@H](C)O (X2-[Dab]T[Dab][Dab][Dab][dL]L[Dab][Dab][dT]; lactam 4-C)
not listed: [2] | [3] | [4] | [6] | [17] | [18] | [19] | [20]
inactive: all other assays above

CCC(=O)NCCC1CCc2ccc3c(c21)CCO3 (stereo not drawn)
active: [16] 26.6 µM | [12] 4.22 µM
not listed: [2] | [3] | [4] | [7] | [9] | [13]
inactive: all other assays above

CC(C)(C)CC(C)(C)c1cc(Cc2cc(C(C)(C)CC(C)(C)C)cc(-n3nc4ccccc4n3)c2O)c(O)c(-n2nc3ccccc3n2)c1
not listed: [9] | [12] | [16] | [17] | [18] | [19] | [20]
inactive: all other assays above

CCOC(=O)O[C@]1(C(=O)COC(=O)CC)CC[C@H]2[C@@H]3CCC4=CC(=O)C=C[C@]4(C)[C@H]3[C@@H](O)C[C@@]21C
active: [17] 2.04 µM | [19] 0.0507 µM
not listed: [2] | [3] | [4] | [13] | [18]
inactive: all other assays above

C[C@H]1C[C@H]2[C@@H]3CCC4=CC(=O)C=C[C@]4(C)[C@@]3(F)[C@@H](O)C[C@]2(C)[C@@]1(O)C(=O)CCl
active: [2] 26.6 µM | [3] 23.7 µM
inactive: [1] | [4] | [5] | [6] | [7] | [8] | [10] | [11] | [12] | [14]

CCOC(=O)Nc1ccc2c(c1)N(C(=O)CN(C)C)c1ccccc1CC2
inactive: [1] | [8] | [10]
active: [16] 61.1 µM | [6] 48.6 µM | [7] 48.6 µM

Cn1nnnc1SCC1=C(C(=O)O)N2C(=O)[C@@H](NC(=O)[C@H](O)c3ccccc3)[C@H]2SC1
not listed: [2] | [3] | [5] | [17] | [18] | [19] | [20]
inactive: all other assays above

CNCC(O)c1ccc(OC(=O)C(C)(C)C)c(OC(=O)C(C)(C)C)c1 (stereo not drawn)
active: [16] 12.7 µM
inactive: [1] | [5] | [8] | [9] | [10] | [11] | [12] | [13] | [14]

O=c1oc2cc(O)ccc2s1
not listed: [2] | [3] | [5] | [9] | [17] | [18] | [19] | [20]
inactive: all other assays above

CCCCCCCCCCCC(=O)OC[C@@H](O)C1OC[C@H](O)[C@H]1O (stereo partly drawn)
inactive: [1] | [2] | [3] | [4] | [5] | [6] | [7] | [8] | [10] | [15] | [14]

C#C[C@]1(O)CC[C@H]2[C@@H]3CCC4=CC(=O)CC[C@@H]4[C@H]3C(=C)C[C@@]21CC
inactive: [1] | [4] | [6] | [10] | [14]
active: [16] 29.8 µM | [11] 2.39 µM [inconclusive] | [12] 1.88 µM

CC[C@@H]1/C=C(\C)C[C@H](C)C[C@H](OC)[C@H]2O[C@@](O)(C(=O)C(=O)N3CCCC[C@H]3C(=O)O[C@H](/C(C)=C/[C@@H]3CC[C@@H](Cl)[C@H](OC)C3)[C@H](C)[C@@H](O)CC1=O)[C@H](C)C[C@@H]2OC
inactive: [1] | [2] | [3] | [4] | [5] | [8] | [10] | [15] | [14]

CN1C(=O)CN2CCc3ccccc3C2c2cc(Cl)ccc21 (stereo not drawn)
active: [13] 21.1 µM
not listed: [6] | [7] | [8] | [16] | [17] | [18] | [19] | [20]
inactive: all other assays above

Cc1ccc(/C(=C\CN2CCCC2)c2cccc(/C=C/C(=O)O)n2)cc1
inactive: [1] | [2] | [3] | [6] | [7] | [8] | [10] | [15]

C[N+]1(C)[C@@H]2CC(OC(=O)C(O)(c3cccs3)c3cccs3)C[C@H]1[C@@H]1O[C@@H]12 (stereo partly drawn)
inactive: [1] | [2] | [6] | [9] | [10] | [11] | [13] | [15] | [14]

CC(C)NCC(O)COc1ccccc1-n1cccc1 (stereo not drawn)
inactive: [1] | [2] | [3] | [4] | [5] | [7] | [8] | [10] | [15] | [14]
